From PubChem
Only a selection was taken, and hits are over-represented in it overall.
Pf Dd2 growth – Plasmodium falciparum Dd2 growth inhibition; Potency, µM (top dose mostly 28.9 µM), for the others: at the highest dose activity, negative = inhibition, actives largely listed as inhibitors; 120,000 compounds, 4.3% hits; P. falciparum Dd2 growth, SYBR Green, 72 h; AID 1347417; active = well fitted inhibition curve with a large enough effect;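 note: plate controls were DMSO vehicle for no effect and reference drug for full effect; nearly all actives have a fitted effect of over 65% in size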
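Infected erythrocytes (Dd2, 0.3% parasitemia, 2.5% hematocrit final) are added to compound in RPMI-1640/Albumax II medium, grown 72 h at 37C in low oxygen, then lysed with saponin/Triton-X containing SYBR Green and read by fluorescence.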
An asterisk follows results filed as active; i = inactive; [ ] = dose if it differs, or a comment. Potency is the fitted concentration of half-maximal effect.

SMILES | Pf Dd2 growth
C[C@@]1(O)CCN(Cc2cccc(F)c2)C[C@H]1N1CCCC1 | -23%[5.79 µM]
COCCOc1ccc(-c2noc([C@@H]3CCCN3Cc3c[nH]c4ccccc34)n2)cn1 | i
Cc1ccccc1CN1C(=O)c2ccccc2S(=O)c2ccc(C(=O)NCc3ccccc3)cc21 (centres undefined) | i
Cc1ccccc1C(=O)N1CCCN(c2nc3ncccc3o2)CC1 | 8%
Cn1nc2n(c1=O)CCC(NC(=O)CCC1CCCCC1)CC2 (centres undefined) | 17%
CCNC(=O)N1CCC(c2noc(COc3ccc(C)cc3)n2)CC1 | 10µM*
Cc1cccc(Nc2nnc(-c3ccc(C)c(S(=O)(=O)NCC4CCCO4)c3)c3ccccc23)c1 (centres undefined) | 4.5µM*
Cc1noc(C)c1-c1cc2cc(CN(C)C)oc2c(Nc2ccncn2)n1 | i
COc1ccc(CCN2C(=O)c3[nH]nc(-c4ccccc4O)c3C2c2ccc(OC)cc2)cc1 (centres undefined) | 10µM*
O=C1NCCCCCN(C(=O)NC2CCCCC2)[C@@H]2C[C@@H](C(=O)N3CCc4ccccc4C3)C[C@H]12 | 8.9µM*
COc1ccc(CN(C)C(=O)C2CNCCO2)c2cccnc12 (centres undefined) | 3%
CCc1nc2c(c(-c3ccc(Cl)cc3)n1)CN(Cc1cccc(OC)c1)CC2 | 10µM*
CN1C(=O)C(CC(=O)Nc2cccnc2)=C2CCCCC21 (centres undefined) | -21%
COc1ccc2cc(CN3CCCC(C#N)C3)c(-c3cccs3)nc2c1 (centres undefined) | -17%
COCCNC(=O)CCCN1C(=O)COc2ccc(C(=O)COc3c(C)ccc(C)c3C)cc21 | 10µM*
COc1ccc(CCNC(=O)C2CCN(S(=O)(=O)c3c(C)noc3/C=C/c3ccc(C)cc3)CC2)cc1OC | -5%
COC1CCCN(C(=O)c2cc(-c3ccc(F)cc3)cc3ncn(C)c23)C1 (centres undefined) | i
Cc1cc(Nc2cccc(C(F)(F)F)c2)nc2ccc(NC(=O)c3cccnc3)cc12 | 3.5µM*
CC(C)(N)C(=O)N1CCC(n2nccc2NC(=O)c2cccc(F)c2)CC1 | -8%
Cn1cc(CC(=O)N2CCCc3ncc(C(=O)Nc4cccc(Cl)c4)cc32)c2ccccc21 | 4.5µM*
O=C(O)C1=NOC2CN(CC3CCCC3)CC12 (centres undefined) | 12%[44.1 µM]
CCn1cc(CNc2ncc(C(C)(C)C(=O)O)c(N3CCOCC3)n2)cn1 | 10%
CN(C)Cc1ccc(-c2cc(-c3cn[nH]c3)c3cncn3c2)cc1 | 11%[44.1 µM]
CC(=O)N1CCCC(C(=O)NCc2nc(Cc3cccs3)no2)C1 (centres undefined) | -4%
OCC1CN(Cc2cnc[nH]2)CCC12CCN(CCCn1cccn1)CC2 (centres undefined) | 7%
SMILES | Pf Dd2 growth
Cc1cc2nc3n(c(=O)c2n1CC(=O)N1CCCc2ccccc21)CCCCC3 | -9%
O=C1NCCCCCCN(C(=O)c2cnccn2)[C@H]2C[C@H](c3nc(-c4cccnc4)no3)C[C@@H]12 | -23%
O=C(Nc1ccc(Cl)cc1Cl)c1cn2c(n1)CN(C(=O)c1cccnc1)CC2 | -26%
Cc1ccc2c(c1)nc1n2[C@@H](CN(Cc2ccc(C(=O)O)cc2)Cc2ccc(C(=O)O)cc2)COC1 | -12%
CN1C(=O)C2(SCC(=O)N2c2ccc(Cl)cc2)c2ccccc21 (centres undefined) | i
COc1ccccc1N1CCN([C@H]2[C@@H]3OC[C@@H](O3)[C@@H](NCc3ccncc3)[C@@H]2O)CC1 | -7%[44.1 µM]
Cc1ccc(C(=O)Nc2ccc(S(=O)(=O)N(Cc3ccccc3)c3ccccc3)cc2)cc1 | 94%
CCO[C@H]1CN(C(=O)CCSCc2ccc(F)cc2)C[C@@H]1O | -8%
Cc1cccc(C)c1-c1nnc2ccc(C(=O)NC3CC3)cn12 | 23%
NCCO[C@H]1C[C@@H](O)C12CCN(Cc1ccc(OC(F)F)cc1)CC2 | -2%
COc1ccc(-c2noc([C@@H]3CCCN3C(=O)c3ccc(F)cc3Cl)n2)cc1OC | i
CCc1ccc(CN(Cc2cn[nH]c2-c2ccc(OC)cc2)C(=O)Nc2cc(Cl)ccc2OC)cc1 | 13µM*
CNC(=O)[C@H]1C[C@H](Oc2ccccc2)CN1C(=O)c1cc(-c2ccc(F)cc2)n[nH]1 | -18%
C/C=C(\C)CN1C[C@@H](NC(=O)Cn2ccnc2C)C[C@H]1C(=O)NCC | 29%
Cc1cc(C(=O)N2CCc3nnc([C@@H]4C[C@@H](O)CN4C)n3CC2)n(C)n1 | 0%
COc1cccc(CN2CCC3(CC2)CC(c2ccccc2)C(=O)N3C)c1 (centres undefined) | -20%
O=C(c1cc(F)cc(F)c1)N1CC(c2nc(CCc3ccccc3)no2)C1 | -14%
O=C1N[C@H](CC(=O)N2CCOC(c3ccccc3)C2)C(=O)Nc2ccccc21 (some centres undefined) | -18%
CC(=O)Nc1ccc(NC(=O)Cn2cccc2-c2nc(-c3ccc(F)cc3)no2)cc1 | -18%
COc1ccc(NC(=O)c2nc(-c3ccc(C)cc3)n3c2CCCCC3)c(OC)c1 | 3%
CC(C)c1nc2c(c(-c3ccc(O)cc3)n1)CCN(C(=O)c1cccc(Cl)c1)CC2 | 7.9µM*
COc1cccc(-n2c(SCC(=O)Nc3cccc(C)c3)nc3c([nH]c4ccccc43)c2=O)c1 | 10µM*
Cc1cn2nc(-c3nc(C4CCCN(C(=O)c5ccc(C)s5)C4)no3)cc2c(=O)[nH]1 (centres undefined) | -12%
Cc1ccc(OCC(=O)N2CCN(CCc3ccncc3)CC2)cc1C | 10µM*
O=S(=O)(c1ccc(-c2csc(=Nc3ccc(OC(F)(F)Cl)cc3)n2CCCO)cc1)N1CCCC1 | 11µM*
SMILES | Pf Dd2 growth
COc1cccc(CN2CCCC3(CCN(C(=O)CNC(N)=O)C3)C2=O)c1OC (centres undefined) | -10%
CCOc1ccc(NC(=O)CSc2cn(CCNC(=O)c3ccccc3F)c3ccccc23)cc1 | -18%
O=c1cc(-c2cccnc2)nc(-c2ccc(CN3CC[C@@H](O)C3)cc2)[nH]1 | -28%
O=C1COCC2(CN(CCC(F)(F)F)C2)CN1Cc1cccc(OC(F)(F)F)c1 | -8%[44.1 µM]
CC(C)CN1CC[C@H]2COC(=O)N2c2cc(F)ccc2C1 | i
Oc1ccc(CCC2CCCCN2Cc2nc(Cc3cccc(F)c3)no2)cc1 (centres undefined) | 5µM*
Cc1oc(-c2ccc(F)cc2)nc1CN1CCC2(CCCO2)CCC1=O (centres undefined) | 2%
CN(CC1CCOC1)C(=O)Nc1cccc(C(F)(F)F)c1 (centres undefined) | i[5.79 µM]
O=C(NCc1ccccc1)[C@@H]1COCC(=O)N1Cc1ccc(F)cc1 | -8%
COc1cc(C(=O)Nc2nc3c(s2)C[C@]2(C)CC[C@@H]4[C@H](OC(=O)[C@H]4C)[C@H]2[C@@H]3C)cc(OC)c1OC | -25%
